# Hits are enriched below; roughly 1.6% of the tested compounds scored in any of these assays.
# KCNQ2 block: KCNQ2 (rat) channel inhibition; CHO-K1 KCNQ2, FluxOR thallium flux, 20 min; stronger effect = lower value; B-score at 10 µM; 310,000 tested, 1.1% active;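 active = fluorescence ratio B-score at most minus 3 library SDs, with starting brightness B-score within 2 library SDs, cut at about -5.5 in these data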
# KCNQ2 pot: potentiators of rat KCNQ2 potassium channel; CHO-K1 KCNQ2, FluxOR thallium flux fluorescence; stronger effect = higher value; B-score at 10 µM; 310,000 tested, 0.54% active; AID 2239;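 active = fluorescence ratio B-score at least 3 SD of library B-scores, with initial fluorescence B-score within 3 of them, cut at about 5.3 in these data; same plate scores as AID 2156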;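 note: B-score of peak minus minimum over baseline fluorescence ratio after K+ and Tl+ stimulus; positive B-score means potentiation of KCNQ2 with more thallium influx and brighter signal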
# Kir21 confirm: confirmation of mouse Kir2.1 potassium channel inhibitors. shares compounds with KCNQ2 pot. 2,300 tested, 41% active. Tl flux remaining, % of negative control (stronger effect = lower value), % at 10 µM. Kir2.1-expressing cells, FluxOR thallium flux fluorescence; stronger effect = lower value;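 active = Primary-screen hit whose thallium flux fell at least 3 control SD below untreated wells in both duplicates, with normal baseline fluorescence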
# HEK293 Tl flux: alters thallium flux in parental HEK293 cells, Kir2.1 counter-screen; AID 2105; FluxOR thallium flux fluorescence; 0% = unstimulated blank wells; FluxOR signal as % of negative control (100 = no effect), % at 10 µM; shares compounds with KCNQ2 pot; 2,300 tested, 19% active;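 active = dye signal at least 3 control SD above or below untreated wells in both duplicates, raw fluorescence within 3, either direction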;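 note: percent is based on the flux ratio of peak minus minimum fluorescence over baseline F0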
# CHO-K1 ctr: counter-screen for KCNQ2 potentiators: effect in parental CHO-K1 cells | shares compounds with KCNQ2 pot | FluxOR thallium flux fluorescence; zero = vehicle mean+3SD, 100% = vehicle-minus-blank window | activity increase over 3SD of controls, % at 10 µM | 1,200 tested, 43% active | AID 2282;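 active = signal rise of at least 3 SD above the untreated control mean, in both duplicate wells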;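 note: counter screen of KCNQ2 potentiator hits so any rise reflects channel-independent effects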
# KCNQ1 pot spec: human KCNQ1 counter-target activity of KCNQ2 potentiators. shares compounds with KCNQ2 pot. 1,200 tested, 28% active. activation over 3SD threshold, % at 10 µM. CHO KCNQ1 stable, FluxOR thallium flux fluorescence; beyond 3SD, as % of vehicle-control signal;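 active = fluorescence ratio rise of at least 3 SD of vehicle wells above their mean, in both replicate wells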
# Target sequence (P51787 whole entry, looked up): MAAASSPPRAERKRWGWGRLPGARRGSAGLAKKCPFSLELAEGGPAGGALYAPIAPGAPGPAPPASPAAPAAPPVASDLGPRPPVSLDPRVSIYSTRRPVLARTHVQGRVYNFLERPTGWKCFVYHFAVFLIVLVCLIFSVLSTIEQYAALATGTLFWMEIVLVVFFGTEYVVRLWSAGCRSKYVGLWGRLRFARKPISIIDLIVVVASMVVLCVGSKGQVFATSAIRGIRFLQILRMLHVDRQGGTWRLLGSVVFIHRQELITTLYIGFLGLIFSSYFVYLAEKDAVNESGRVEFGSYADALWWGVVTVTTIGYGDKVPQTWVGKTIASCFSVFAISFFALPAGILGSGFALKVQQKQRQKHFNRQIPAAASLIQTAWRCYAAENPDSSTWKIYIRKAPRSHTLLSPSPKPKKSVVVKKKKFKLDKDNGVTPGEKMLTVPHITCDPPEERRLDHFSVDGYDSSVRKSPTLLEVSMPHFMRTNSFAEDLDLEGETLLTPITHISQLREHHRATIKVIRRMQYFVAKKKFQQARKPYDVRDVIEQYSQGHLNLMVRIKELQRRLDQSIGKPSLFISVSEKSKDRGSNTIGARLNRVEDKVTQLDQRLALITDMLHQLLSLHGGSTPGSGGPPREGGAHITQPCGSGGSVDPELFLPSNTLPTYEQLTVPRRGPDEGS
# KCNQ2 pot conf: confirmation of rat KCNQ2 potassium channel potentiators; potentiation, less the hit threshold, % at 10 µM; CHO-KCNQ2 cells, FluxOR thallium flux fluorescence; shares compounds with KCNQ2 pot; AID 2287; 1,200 tested, 68% active;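 active = fluorescence ratio rising 3 SD or more over the vehicle control mean in both replicates, plus primary screen hit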;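 note: peak minus minimum thallium fluorescence divided by baseline after K/Tl stimulus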
# Kir2-1 sel: mouse Kir2.1 off-target activity of KCNQ2 potentiators. AID 2345. activity over 3SD threshold, % at 10 µM. HEK293 Kir2.1, FluxOR thallium flux fluorescence. 1,200 tested, 2% active. shares compounds with KCNQ2 pot;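 active = fluorescence ratio rise of at least 3 SD above the vehicle-control mean, seen in both replicates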
# KCNQ2 W236L pot: rat KCNQ2 W236L mutant potentiation by KCNQ2 potentiators; shares compounds with KCNQ2 pot; AID 2558; 940 tested, 10% active; current increase over 3SD of negative controls (%), stronger effect = higher value, % at 25 µM; CHO KCNQ2-W236L, automated patch clamp current;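 active = current increase at least 3 SD of the untreated controls above them in both duplicate recordings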
# Hits are given with their value; n = inactive; x = no result shown.
SMILES,KCNQ2 block,KCNQ2 pot,Kir21 confirm,HEK293 Tl flux,others
O=C(NC(=S)Nc1ccccc1Cl)c1csnn1,n,15,n,408%,CHO-K1 ctr=79;KCNQ1 pot spec=n;KCNQ2 pot conf=72;Kir2-1 sel=n;KCNQ2 W236L pot=n
Cc1cccc(OCCCn2c(=O)sc3ccccc32)c1,n,x,x,x,
O=C(CC12CC3CC(CC(C3)C1)C2)Nc1cccc2ncccc12,n,11,n,n,CHO-K1 ctr=n;KCNQ1 pot spec=n;KCNQ2 pot conf=45;Kir2-1 sel=n;KCNQ2 W236L pot=n
Cc1nn(C)cc1S(=O)(=O)N1CCN(Cc2ccc(F)cc2Cl)CC1,n,n,x,x,
COc1cccc(NC(=O)CCNC(=O)N2CC(=O)Nc3ccccc32)c1,n,x,x,x,
CC(C)=CC(=O)Nc1c(C)cc(C)cc1Cl,n,11.2,n,n,CHO-K1 ctr=n;KCNQ1 pot spec=n;KCNQ2 pot conf=28.2;Kir2-1 sel=n;KCNQ2 W236L pot=n
O=C(Nc1ncc2c(n1)-c1ccccc1CC2)c1ccccc1,n,8.5,n,73%,CHO-K1 ctr=n;KCNQ1 pot spec=73;KCNQ2 pot conf=17;Kir2-1 sel=n;KCNQ2 W236L pot=n
O=C(c1ccc(Br)cc1)N1CCN(S(=O)(=O)c2ccccc2)CC1,n,n,x,x,
CC12CCC(C(=O)Nc3cccc4ccccc34)(C1Br)C2(C)C (stereo not given),n,10,n,n,CHO-K1 ctr=1.5;KCNQ1 pot spec=n;KCNQ2 pot conf=48;Kir2-1 sel=n;KCNQ2 W236L pot=n
COc1ccc(C[C@H]2CN3C(=NC[C@@H]3C(C)C)N2CCNC(=O)c2ccc(C)c(Br)c2)cc1,n,x,49.0%,n,
COc1ccc(-n2nc(C(=O)NCC(=O)NCc3ccc(F)cc3)c3ccccc3c2=O)cc1,n,n,x,x,
CC(=O)N1CCN(c2ccccc2NC(=O)COc2cc(C)cc(C)c2)CC1,n,x,x,x,
O=C(c1ccco1)N1CCN(Cc2cc(=O)c(OCc3ccccc3F)co2)CC1,n,x,x,x,
CC(CCc1ccccc1)NCc1cccc2ccccc12 (stereo not given),n,x,19.0%,n,
NC(=O)COC(=O)c1oc2ccccc2c1CSc1ccc(Cl)cc1,n,x,x,x,
Cc1sc2nc(CSC(C)C(=O)N3CCOCC3)[nH]c(=O)c2c1C (stereo not given),n,n,x,x,
Clc1cccc(CN2CCc3c([nH]c4ccccc34)C2)c1,n,x,x,x,
Cc1ccc(OCC(=O)N2CCc3ccccc3C2)c(Br)c1,n,x,x,x,
CCOC(=O)c1cccc(OCC(O)CNCCOc2ccccc2F)c1 (stereo not given),n,n,x,x,
CCc1nnc(NS(=O)(=O)c2ccc(N=CC3=C(O)CC(C)(C)CC3=O)cc2)s1,n,n,x,x,
Cc1ccc2c(CC(=O)OCc3nc(N)nc(Nc4ccccc4C)n3)coc2c1,n,11.4,n,n,CHO-K1 ctr=16.6;KCNQ1 pot spec=n;KCNQ2 pot conf=14.7;Kir2-1 sel=n;KCNQ2 W236L pot=n
O=C(NCc1ccc2c(c1)OCO2)Nc1cccc(Cl)c1,n,20.9,n,n,CHO-K1 ctr=n;KCNQ1 pot spec=n;KCNQ2 pot conf=69.6;Kir2-1 sel=n;KCNQ2 W236L pot=n
COc1cc(C(=O)OCc2nc3ccsc3c(=O)[nH]2)c([N+](=O)[O-])cc1OC,n,x,x,x,
CCN(CC)CCNC(=O)C(=O)Nc1cc2c3c(c1)CCC(=O)N3CCC2,n,x,x,x,
Cc1oc2c(c1C(=O)O)C(=O)c1ccccc1C2=O,n,n,x,x,
SMILES,KCNQ2 block,KCNQ2 pot,Kir21 confirm,HEK293 Tl flux,others
O=C(/C=C/c1cccs1)NCc1ccc2c(c1)OCO2,n,8.6,n,n,CHO-K1 ctr=11.5;KCNQ1 pot spec=n;KCNQ2 pot conf=1.0;Kir2-1 sel=n;KCNQ2 W236L pot=n
Cc1cc(C(=O)CCC(=O)N2CCN(S(=O)(=O)c3ccccc3)CC2)c(C)s1,n,6.2,n,n,CHO-K1 ctr=n;KCNQ1 pot spec=n;KCNQ2 pot conf=11;Kir2-1 sel=n;KCNQ2 W236L pot=n
O=C(NCc1ccc(F)cc1)C(c1ccccc1)c1ccccc1,n,x,x,x,
CCOc1ccc(-n2cc(-c3ccc(OC)c(OC)c3)[nH]c2=S)cc1,n,x,x,x,
C[C@@H]1CN(C(=O)c2nc3ccc(Cl)cn3c2CNCC[C@@H]2C[C@@H]3C=C[C@H]2C3)C[C@H](C)O1,n,x,x,x,
Cc1ccc(C23CC4CC(CC(C(N)=O)(C4)C2)C3)cc1,n,n,x,x,
COc1ccc(C)cc1NC(=O)NNC(=O)C1CCC(C(C)(C)C)CC1 (stereo not given),n,11,n,n,CHO-K1 ctr=n;KCNQ1 pot spec=n;KCNQ2 pot conf=31;Kir2-1 sel=n;KCNQ2 W236L pot=n
Cc1cc(C)c(S(=O)(=O)N(C)CC(=O)NCc2ccncc2)c(C)c1,n,x,x,x,
C=CCn1c(SCc2csc(C)n2)nc2sc3c(c2c1=O)CCC(C)C3 (stereo not given),n,x,x,x,

# Source: PubChem (Johns Hopkins Ion Channel Center)
